Measurements published in paper PMC5540273 (PLoS ONE, 2017).

What was measured:
Conditions in all cases: concentration: 1 μM, replicates: in singlicate; n = 1
AMPK-alpha2 = system: T1, AMPK-alpha2
T1 construct: gene PRKAA2

ANKK1 = system: ANKK1
ARK5 = system: T2, ARK5
T2 construct: gene NUAK1

ASK1 = system: T3, ASK1
T3 construct: gene MAP3K5

ASK2 = system: T4, ASK2
T4 construct: gene MAP3K6

AURKA = system: AURKA
AURKB = system: AURKB
AURKC = system: AURKC
AXL = system: AXL
BIKE = system: T5, BIKE
T5 construct: gene BMP2K
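Note: KINOMEscan kinase panel screen.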

Compound	%Inh (AMPK-alpha2)	%Inh (ANKK1)	%Inh (ARK5)	%Inh (ASK1)	%Inh (ASK2)	%Inh (AURKA)	%Inh (AURKB)	%Inh (AURKC)	%Inh (AXL)	%Inh (BIKE)
O=C(c1ccc(-c2cc(-c3c[nH]nc3-c3ccccn3)ccn2)cc1)N1CCOCC1 [GW812171]	22%	14%	0%	0%	0%	13%	33%	0%	0%	0%
COc1ccc(CNC(=O)NC2CCN(c3ccnc(Nc4ccc(OC)cc4)n3)C2)cc1 (stereo not shown) [GSK1379727]	0%	0%	0%	0%	0%	5%	22%	56%	7%	11%
COc1cc(Nc2nccc(N3CCC(NC(=O)c4cccc(NC(C)=O)c4)C3)n2)cc(OC)c1OC (stereo not shown) [GSK1379754]	12%	34%	31%	0%	0%	97.6%	0%	88%	36%	86%
COC(=O)Nc1nc2cc(Oc3ccc(NC(=O)Nc4cc(F)ccc4F)cc3)ccc2[nH]1.Cl [GW701424]	8%	12%	0%	13%	0%	0%	94.5%	50%	93.5%	3%
O=C(NCCNc1ccnc(Nc2ccc(F)cc2)n1)Nc1ccccc1F [GSK1379880]	0%	0%	21%	1%	0%	11%	32%	6%	0%	0%
Cc1cn2c(=O)cc(N3CCOCC3)nc2n1Cc1cccc(Cl)c1Cl [GSK2334006]	0%	0%	14%	1%	3%	0%	26%	44%	0%	27%
O=c1cc(N2CCOCC2)nc2n(Cc3cccc(F)c3)ccn12 [GSK2297430]	21%	0%	7%	0%	6%	0%	0%	32%	14%	26%
Cc1c(Cn2c(C)nn3c(=O)cc(N4CCOC(C)C4)nc23)cccc1C(F)(F)F (stereo not shown) [GSK2344444]	0%	0%	10%	1%	8%	0%	0%	8%	0%	16%
O=C(NOCC1CC1)c1ccc(F)c(F)c1Nc1ccc(I)cc1Cl	0%	0%	0%	0%	0%	0%	0%	20%	2%	43%
c1ccc(-c2n[nH]cc2-c2ccnc3ccccc23)nc1 [GW271431]	11%	22%	5%	0%	0%	12%	20%	10%	11%	24%
CN(C(=O)c1ccc(-c2cc(-c3c[nH]nc3-c3ccccn3)ccn2)cc1)C1CCOCC1 [GW810083]	0%	0%	15%	44%	0%	0%	0%	7%	48%	20%
COc1ccc(Nc2ncc(C#N)c(Nc3ccccc3C(N)=O)n2)cc1N1CCN(C)CC1.Cl [GSK1558669]	99.8%	52%	100%	0%	22%	99.9%	99.9%	100%	98.9%	100%
CC(C)(C)n1cnc2c(N)ncnc21 [SKF-97359]	0%	0%	19%	0%	0%	0%	15%	0%	45%	0%
NCC(NC(=O)c1cc(-c2cn[nH]c2)c(-c2ccnc3[nH]ccc23)s1)c1ccccc1.O=C(O)C(F)(F)F.O=C(O)C(F)(F)F (stereo not shown) [GSK1325775]	24%	0%	52%	11%	23%	95.6%	83%	82%	45%	99.7%
[2H]C([2H])(c1cccc(C(F)(F)F)c1C)n1ccn2c(=O)nc(N3CCOCC3)cc12 [GSK2336394]	15%	0%	0%	1%	0%	0%	11%	13%	8%	23%
CNc1ncnc2[nH]ncc12 [SKF-18355]	0%	0%	0%	0%	0%	2%	34%	0%	0%	0%
